Measured values taken from PubChem BioAssay (EPA / NIEHS).
Active and inactive are the calls of the source. Rule for the calls: active = hit-call score of the fitted dose curve at least 0.9, where 1 is the maximum; inactive = score below 0.9.

Tests used:
[1] = target: Paired box protein Pax-6 (Homo sapiens) (UniProt P26367); test: ATG_Pax6_CIS: Attagene CIS-FACTORIAL HepG2 Assay for human Paired Box 6 (PAX6) (AID 2282956); settings: HepG2 CIS-FACTORIAL PAX6 reporter transcription, RNA readout; actives raise or lower the signal
Method in brief: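 Readout: reporter transcript fluorescence after RT-PCR and capillary electrophoresis. Cells: HepG2, transiently transfected with cis-regulated MRTUs. Exposure 24 h. Gain or loss of signal fitted bidirectionally relative to DMSO.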

[2] = ATG_PXRE_CIS: Attagene CIS-FACTORIAL HepG2 Assay for human Pregnane X Receptor Element (PXRE) (AID 2282957); settings: HepG2 Attagene CIS-FACTORIAL PXRE reporter, mRNA; actives raise or lower the signal
Method in brief: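 Reporter transcripts under endogenous PXR-responsive cis-regulation quantified from total RNA of transfected HepG2 cells 24 h post-dosing, via RT-PCR with fluorescent primer extension and capillary electrophoresis. Gain or loss of signal fitted against DMSO baseline.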

[3] = ATG_Sox_CIS: Attagene CIS-FACTORIAL HepG2 Assay for human SRY-box transcription factor (SOX) (AID 2282960); settings: HepG2 Attagene cis-factorial SOX reporter, mRNA; actives raise or lower the signal
Method in brief: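 Transient MRTU transfection of HepG2; 24 h compound incubation; TriZol RNA, oligo(dT) RT, PCR, 6-FAM primer extension, HpaI cut, CE. Bidirectional fit, DMSO = baseline.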

[4] = target: Transcription factor Sp1 (Homo sapiens) (UniProt P08047); test: ATG_Sp1_CIS: Attagene CIS-FACTORIAL HepG2 Assay for human Specificity Protein 1 (Sp1) (AID 2282961); settings: HepG2 Sp1 cis-reporter transcription, actives raise or lower the signal
Method in brief: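 Endogenous Sp1 activity was gauged in human liver HepG2 cells bearing transfected reporter units under a cis-regulating promoter. After 24 h dosing, reporter mRNA was quantified by RT-PCR with capillary electrophoresis, and activity fitted bidirectionally versus DMSO.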

[5] = ATG_SREBP_CIS: Attagene CIS-FACTORIAL HepG2 Assay for human Sterol Regulatory Element Binding (SREBP) (AID 2282962); settings: HepG2 Attagene cis-factorial SREBP reporter, mRNA; actives raise or lower the signal
Method in brief: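 Readout: fluorescent reporter-transcript peaks resolved by capillary electrophoresis after RT-PCR. Cells were human HepG2 carrying transfected cis-promoter reporter constructs, dosed for 24 h. Gain or loss of signal was fitted against DMSO controls.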

[6] = target: Signal transducer and activator of transcription 3 (Homo sapiens) (UniProt P40763); test: ATG_STAT3_CIS: Attagene CIS-FACTORIAL HepG2 Assay for human Signal Transducer and Activator of Transcription 3 (STAT3) (AID 2282963); settings: HepG2, Attagene cis-factorial STAT3 reporter transcription; actives raise or lower the signal
Method in brief: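 Readout is reporter transcript quantified by RT-PCR and capillary electrophoresis, with 6-FAM primer extension and HpaI digestion. Total RNA is taken 24 h after dosing transiently transfected HepG2 carrying cis-regulated reporter units. Bidirectional fit against DMSO.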

[7] = ATG_TA_CIS: Attagene CIS-FACTORIAL HepG2 Assay for human TA Basal Promoter (AID 2282964); settings: HepG2 Attagene CIS-factorial TA basal promoter reporter; actives raise or lower the signal
Method in brief: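 Multiplexed mRNA reporter assay, HepG2, 24 h. Reporter cDNA amplified, 6-FAM primer-extended, HpaI-cut, CE-sized; DMSO = negative control and baseline.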

Measured: outcome

Transcription factor Sp1 (Homo sapiens), sequence (P08047 whole entry, looked up): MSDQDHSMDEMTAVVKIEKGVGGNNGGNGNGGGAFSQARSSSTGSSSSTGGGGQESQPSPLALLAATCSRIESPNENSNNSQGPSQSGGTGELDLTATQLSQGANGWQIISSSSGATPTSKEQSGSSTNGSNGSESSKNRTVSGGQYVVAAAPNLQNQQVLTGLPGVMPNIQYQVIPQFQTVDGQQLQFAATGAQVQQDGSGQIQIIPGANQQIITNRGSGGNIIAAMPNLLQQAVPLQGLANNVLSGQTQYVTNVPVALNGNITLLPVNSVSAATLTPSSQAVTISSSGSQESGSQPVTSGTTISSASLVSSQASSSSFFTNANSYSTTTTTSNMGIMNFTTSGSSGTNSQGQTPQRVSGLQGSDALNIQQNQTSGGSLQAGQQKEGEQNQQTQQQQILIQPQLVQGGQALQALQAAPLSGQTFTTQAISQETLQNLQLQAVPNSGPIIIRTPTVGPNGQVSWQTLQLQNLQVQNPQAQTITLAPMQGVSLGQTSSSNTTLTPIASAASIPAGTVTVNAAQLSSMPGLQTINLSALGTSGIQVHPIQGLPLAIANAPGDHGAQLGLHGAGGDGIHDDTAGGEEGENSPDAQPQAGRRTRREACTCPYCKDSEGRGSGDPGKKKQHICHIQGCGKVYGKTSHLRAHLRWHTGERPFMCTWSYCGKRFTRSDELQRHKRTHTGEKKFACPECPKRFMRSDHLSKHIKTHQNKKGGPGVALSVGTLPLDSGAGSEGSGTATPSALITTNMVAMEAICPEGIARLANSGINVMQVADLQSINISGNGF
Signal transducer and activator of transcription 3 (Homo sapiens), sequence (P40763 whole entry, looked up): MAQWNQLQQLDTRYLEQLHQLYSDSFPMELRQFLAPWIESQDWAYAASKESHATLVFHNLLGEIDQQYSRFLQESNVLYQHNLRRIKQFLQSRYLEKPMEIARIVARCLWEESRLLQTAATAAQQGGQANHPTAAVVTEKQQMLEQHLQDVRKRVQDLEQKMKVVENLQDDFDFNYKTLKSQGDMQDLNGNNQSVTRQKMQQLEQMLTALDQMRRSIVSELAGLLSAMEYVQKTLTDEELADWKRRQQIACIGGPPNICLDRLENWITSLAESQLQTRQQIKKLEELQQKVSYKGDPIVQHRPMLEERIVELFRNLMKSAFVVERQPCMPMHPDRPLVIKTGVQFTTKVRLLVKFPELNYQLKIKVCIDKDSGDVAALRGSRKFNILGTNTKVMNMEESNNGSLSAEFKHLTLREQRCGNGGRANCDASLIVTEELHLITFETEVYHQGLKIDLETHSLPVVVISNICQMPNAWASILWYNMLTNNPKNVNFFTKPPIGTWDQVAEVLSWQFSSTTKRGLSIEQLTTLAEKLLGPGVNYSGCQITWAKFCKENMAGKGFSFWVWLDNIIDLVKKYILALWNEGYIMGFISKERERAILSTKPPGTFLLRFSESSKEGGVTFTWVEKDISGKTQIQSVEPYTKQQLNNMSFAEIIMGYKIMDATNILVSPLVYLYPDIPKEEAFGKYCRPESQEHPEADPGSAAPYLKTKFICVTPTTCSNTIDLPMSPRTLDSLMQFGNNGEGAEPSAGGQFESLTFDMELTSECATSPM
Paired box protein Pax-6 (Homo sapiens), sequence (P26367 whole entry, looked up): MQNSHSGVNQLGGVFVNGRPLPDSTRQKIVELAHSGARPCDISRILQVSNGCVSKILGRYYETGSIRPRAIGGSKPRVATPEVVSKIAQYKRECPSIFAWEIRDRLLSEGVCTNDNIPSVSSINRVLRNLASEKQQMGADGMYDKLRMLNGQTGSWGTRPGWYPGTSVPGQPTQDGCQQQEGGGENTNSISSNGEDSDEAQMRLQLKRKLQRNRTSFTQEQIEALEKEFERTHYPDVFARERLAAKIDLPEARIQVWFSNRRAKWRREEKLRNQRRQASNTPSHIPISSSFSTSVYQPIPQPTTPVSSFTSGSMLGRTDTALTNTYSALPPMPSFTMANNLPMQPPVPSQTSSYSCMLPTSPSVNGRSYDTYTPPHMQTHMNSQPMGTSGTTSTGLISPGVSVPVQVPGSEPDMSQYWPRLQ

[Cu+]
inactive: all assays above
